The results in this text go back to the supplement of paper PMC11624193, “Coupling cellular drug-target engagement to downstream pharmacology with CeTEAM” (Nature Communications, 2024).

Counter-ions that a name gives are not always drawn. ± gives the standard deviation of the averaged measurements.

The target of this test is PARP1 L713F-nLuc biosensor (HCT116) (UniProt P09874). Kind of test: PARP1 L713F-nLuc/akaLuc ratio relative to DMSO control (biosensor stabilization) (fold change); higher = more PARP1 biosensor stabilization (target engagement / stabilizer), active = hit call of the paper. To be noted: stock concentration (mM; final µM = stock mM x 1): 10; 24 h.
Sequence of PARP1 L713F-nLuc biosensor (HCT116) (P09874 whole entry L713F, looked up): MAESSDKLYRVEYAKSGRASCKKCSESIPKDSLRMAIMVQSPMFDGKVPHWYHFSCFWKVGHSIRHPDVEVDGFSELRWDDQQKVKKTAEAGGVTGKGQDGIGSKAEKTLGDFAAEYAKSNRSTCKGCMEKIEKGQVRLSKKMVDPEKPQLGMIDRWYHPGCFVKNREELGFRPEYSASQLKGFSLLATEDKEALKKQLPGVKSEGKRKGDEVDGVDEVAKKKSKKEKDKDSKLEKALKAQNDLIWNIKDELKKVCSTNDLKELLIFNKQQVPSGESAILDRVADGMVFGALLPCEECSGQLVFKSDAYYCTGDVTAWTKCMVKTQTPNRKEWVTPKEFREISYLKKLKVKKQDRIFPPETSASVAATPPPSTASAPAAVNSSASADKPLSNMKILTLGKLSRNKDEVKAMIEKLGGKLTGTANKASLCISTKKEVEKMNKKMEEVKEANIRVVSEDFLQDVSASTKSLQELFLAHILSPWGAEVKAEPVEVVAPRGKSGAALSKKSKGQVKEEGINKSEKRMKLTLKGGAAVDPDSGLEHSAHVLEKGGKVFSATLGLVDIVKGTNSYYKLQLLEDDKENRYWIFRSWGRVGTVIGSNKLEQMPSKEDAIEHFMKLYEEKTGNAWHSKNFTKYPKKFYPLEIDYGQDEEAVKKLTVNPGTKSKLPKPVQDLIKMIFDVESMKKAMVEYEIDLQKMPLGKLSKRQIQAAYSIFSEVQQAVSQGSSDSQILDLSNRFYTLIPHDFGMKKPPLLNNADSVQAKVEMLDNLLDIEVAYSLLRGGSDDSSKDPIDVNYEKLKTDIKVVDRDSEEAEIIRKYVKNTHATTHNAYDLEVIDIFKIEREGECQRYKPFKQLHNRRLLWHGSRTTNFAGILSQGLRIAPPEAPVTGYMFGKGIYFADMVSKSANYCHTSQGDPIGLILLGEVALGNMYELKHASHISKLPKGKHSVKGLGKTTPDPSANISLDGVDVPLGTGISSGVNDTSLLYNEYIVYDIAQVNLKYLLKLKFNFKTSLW
In the case of `CS(=O)(=O)c1ccc(-c2nnc(/C=C/c3nnc(-c4ccc(C#N)cc4)o3)n2-c2ccccc2Cl)nc1`, the “PARP1 L713F-nLuc/akaLuc ratio” value is 0.886 (inactive).
Take `O=c1ncn2nc(Sc3ccc(F)cc3F)ccc2c1-c1c(Cl)cccc1Cl`: the “PARP1 L713F-nLuc/akaLuc ratio” value was 0.808 (inactive).
As for `CO[C@H]1C[C@@H]2CC[C@@H](C)[C@@](O)(O2)C(=O)C(=O)N2CCCC[C@H]2C(=O)O[C@H]([C@H](C)C[C@@H]2CC[C@@H](OCCO)[C@H](OC)C2)CC(=O)[C@H](C)/C=C(\C)[C@@H](O)[C@@H](OC)C(=O)[C@H](C)C[C@H](C)/C=C/C=C/C=C/1C` [Everolimus (RAD001)], the “PARP1 L713F-nLuc/akaLuc ratio” value is 0.669 (inactive).
Take `N[C@H]1C(O)O[C@H](CO)[C@@H](O)[C@@H]1O` (stereo partly drawn) [Glucosamine (hydrochloride)]: the “PARP1 L713F-nLuc/akaLuc ratio” value was 1.15 (inactive).
The value for `CCNC(=O)CCC/C=C\C[C@@H]1[C@@H](/C=C/[C@@H](O)CCc2ccccc2)[C@H](O)C[C@@H]1O` [Bimatoprost] was 0.942 (inactive); that for `Cc1ccc(F)c(NC(=O)Nc2ccc(-c3cccc4[nH]nc(N)c34)cc2)c1` [Linifanib (ABT-869)] was 3.59 (active).
Regarding `CCN(CC)CCCC(C)Nc1c2ccc(Cl)cc2nc2ccc(OC)cc12` (stereo not drawn) [Quinacrine Dihydrochloride Dihydrate], the “PARP1 L713F-nLuc/akaLuc ratio” value is 0.656 (inactive).
With `C[C@H]1CCCN1Cc1nc2cc(NC(=O)c3ccc4c(cnn4C)c3)ccc2[nH]1`, the “PARP1 L713F-nLuc/akaLuc ratio” value was 0.788 (inactive).
Turning to `CC(C)(C)c1nc(-c2cccc(NS(=O)(=O)c3c(F)cccc3F)c2F)c(-c2ccnc(N)n2)s1`, the “PARP1 L713F-nLuc/akaLuc ratio” value is 0.885 (inactive).
Consider `COc1cc2nc(N3CCCC3)nc(NCCCCCN3CCCC3)c2cc1OC`, for which the “PARP1 L713F-nLuc/akaLuc ratio” value was 0.881 (inactive).
As for `Cc1cc(-c2nc(-c3ccc(OC(F)(F)F)cc3)no2)nn1Cc1ccnc(N2CCN(C3CC3)CC2)c1`, the figure is 0.46 ± 0.17; as for `C=CC(=O)N1C[C@H](Nc2ncnc3[nH]ccc23)CC[C@@H]1C` [Ritlecitinib], 1.01 (inactive); as for `Nc1nc(NC2CC2)cc(-c2cccc(Cl)c2Cl)n1`, 1.94 (inactive).
As for `O=C(Nc1ccc(Cl)cc1)c1cc2ccccc2cc1OP(=O)(O)O`, the “PARP1 L713F-nLuc/akaLuc ratio” value was 1.35 (inactive).
Turning to `CCCC(=O)c1c(O)c(Cc2c(O)c(Cc3c(O)c(C)c(OC)c(C(=O)CCC)c3O)c(O)c(C(=O)[C@@H](C)CC)c2O)c(O)c(C)c1OC` [Agrimol B], the “PARP1 L713F-nLuc/akaLuc ratio” value is 1.14 (inactive).
`Cn1ncc(Cl)c1-c1cc(C(=O)N[C@H](CN)Cc2cccc(F)c2)sc1Cl` [Afuresertib]: the “PARP1 L713F-nLuc/akaLuc ratio” value is 1.63 (inactive).
As for `CC(CC(=O)C[C@@H](C)[C@H]1CC(=O)[C@@]2(C)C3=C(C(=O)C[C@]12C)[C@@]1(C)CCC(=O)C(C)(C)[C@@H]1C[C@@H]3O)C(=O)O` (stereo partly drawn) [Ganoderic acid D], the figure is 0.929 (inactive); as for `O=C1CCc2ccccc2O1` [Dihydrocoumarin], 0.769 (inactive).
With `COCCNCc1ccc(-c2cc3nccc(Oc4ccc(NC(=O)C5(C(=O)Nc6ccc(F)cc6)CC5)cc4F)c3s2)nc1` [Sitravatinib (MGCD516)], the “PARP1 L713F-nLuc/akaLuc ratio” value was 1.48 (inactive).
For the compound `O=C(Nc1cnn2ccc(N3CCC[C@@H]3c3cc(F)ccc3F)nc12)N1CC[C@H](O)C1` [Larotrectinib (LOXO-101) sulfate], the “PARP1 L713F-nLuc/akaLuc ratio” value is 0.817 (inactive).
As for `O=C(c1ccc(/C=C/c2n[nH]c3ccccc23)cc1)N1CCNCC1`, the figure is 1.3 (inactive); as for `CC(C)(C)c1nc2c3cc[nH]c(=O)c3c3cc(F)ccc3c2[nH]1` [Pyridone 6], 0.692 (inactive).
With `O=C(O)CNC(=O)c1ncc(-c2cccc(F)c2)cc1O`, the “PARP1 L713F-nLuc/akaLuc ratio” value was 0.618 (inactive).
Take `Nc1nc(Cl)nc2c1ncn2[C@@H]1O[C@H](CO)[C@@H](O)[C@@H]1F` [Clofarabine]: the “PARP1 L713F-nLuc/akaLuc ratio” value is 0.577 (inactive).
For `O=C1CN2Cc3c(ccc(Cl)c3Cl)N=C2N1` [Anagrelide HCl], the “PARP1 L713F-nLuc/akaLuc ratio” value is 0.856 (inactive).
Regarding `C=C1CCC[C@]2(C)C=C3OC(=O)C(C)=C3C[C@@H]12` [Atractylenolide I], the “PARP1 L713F-nLuc/akaLuc ratio” value is 0.934 (inactive).
Consider `CCS(=O)(=O)N1CCN(c2ccc(Nc3ncc(C(N)=O)c(NC4CC4)n3)cc2)CC1` [Cerdulatinib (hydrochloride)], for which the “PARP1 L713F-nLuc/akaLuc ratio” value is 1.06 (inactive).
As to `CCCCCC1CC1CC1CC1CCCCCCCC(=O)OC` (stereo not drawn), the “PARP1 L713F-nLuc/akaLuc ratio” value is 1 (inactive).
Consider `CN(C)C(=O)/C(C#N)=C/c1ccc(-c2nc3cnc4[nH]ccc4c3n2C2CCCCC2)o1`, for which the “PARP1 L713F-nLuc/akaLuc ratio” value was 1.08 (inactive).
On to `CS(=O)(=O)CCNCc1ccc(-c2ccc3ncnc(Nc4ccc(OCc5cccc(F)c5)c(Cl)c4)c3c2)o1` [Lapatinib], for which the “PARP1 L713F-nLuc/akaLuc ratio” value is 0.617 (inactive).
As for `NC(=O)[C@H](CCCN=C(N)CCl)NC(=O)c1ccccc1` [Cl-amidine (hydrochloride)], the “PARP1 L713F-nLuc/akaLuc ratio” value was 0.914 (inactive).
On to `CC(C)N(C[C@H]1O[C@@H](n2cnc3c(N)ncnc32)[C@H](O)[C@@H]1O)[C@H]1C[C@@H](CCc2nc3cc(C(C)(C)C)ccc3[nH]2)C1` [Pinometostat], for which the “PARP1 L713F-nLuc/akaLuc ratio” value was 0.649 (inactive).
Take `O=C(Nc1ccnc(NC(=O)C2CC2)c1)c1c(Cl)cccc1Cl`: the “PARP1 L713F-nLuc/akaLuc ratio” value was 1.13 (inactive).
The value for `Cn1cc(C(=O)Nc2ccc([C@@H]3C[C@H]3NCC3CC3)cc2)cn1` was 0.949 (inactive); that for `CC(C)c1c(-c2ccccc2)nc2c(C#N)c[nH]n2c1=O` was 0.786 (inactive); that for `c1cc(-c2cnn3cc(-c4ccc(OCCN5CCCCC5)cc4)cnc23)ccn1` [Dorsomorphin (dihydrochloride)] was 1.8 (inactive).
With `O=C1c2cccc(O)c2C(=O)c2c(O)cccc21` [Danthron], the “PARP1 L713F-nLuc/akaLuc ratio” value is 1.32 (inactive).
`Cc1ccc(-c2cc(C(F)(F)F)nn2-c2ccc(S(N)(=O)=O)cc2)cc1` [Celecoxib]: the “PARP1 L713F-nLuc/akaLuc ratio” value is 1.02 (inactive).
